Data taken from PubChem BioAssay.
For some assays here: Measured potencies and affinities stand elsewhere. Calls of active or inactive are those of the source. Unless noted, no rule for the calls is given here.

What follows are compounds tested against Protein kinase 7 (PK7), Plasmodium falciparum 3D7 (PF3D7_0213400) (UniProt Q7YTF7) (assay: inhibition of Plasmodium PK7 catalytic activity – biochemical, TCAMS antimalarial set, Kinase-Glo luminescence (AID 1159587)). Details: recombinant PfPK7, Kinase-Glo ATP depletion luminescence.
Chain of Protein kinase 7 (PK7), Plasmodium falciparum 3D7 (PF3D7_0213400) (Q7YTF7 1-343): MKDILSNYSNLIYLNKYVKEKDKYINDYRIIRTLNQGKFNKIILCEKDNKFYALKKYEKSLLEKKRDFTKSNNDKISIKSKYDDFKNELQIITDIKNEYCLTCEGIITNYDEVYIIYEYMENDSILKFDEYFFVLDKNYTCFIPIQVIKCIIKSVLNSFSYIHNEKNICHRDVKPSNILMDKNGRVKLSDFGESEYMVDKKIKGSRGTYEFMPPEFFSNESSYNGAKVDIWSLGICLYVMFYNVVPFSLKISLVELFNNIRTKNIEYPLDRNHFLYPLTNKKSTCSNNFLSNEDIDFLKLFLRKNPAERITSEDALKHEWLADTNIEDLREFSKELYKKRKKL
O=C(Nc1cccc(CN2CCN(C(=O)c3cccc(F)c3)CC2)c1)c1ccco1 was tested, and the outcome was “inactive”. In the case of Cc1cc(-c2ccc3c(c2)CCN(CCC2CCC(NC(=O)/C=C/c4cccc(F)c4)CC2)CC3)on1 (stereo not given), the outcome was “inactive”. With CN(C)c1ccc(CN2CCC(NC(=O)c3ccc(-c4ccccc4Cl)s3)CC2)cc1 the outcome was “inactive”. With CC(C)c1ccc(NC(=O)c2ccc(C(=O)NC3CCN(Cc4ccsc4)C3)cc2)cc1 (stereo not given) the outcome was “inactive”. COc1ccc2nccc(N3CCC(NCCNCc4ccc5c(n4)NC(=O)CO5)C3)c2n1 (stereo not given) was tested, and the outcome was “inactive”. FC(F)(F)c1ccc2nc(-c3ccc(-c4cccc(CNCc5cnn(-c6ccccc6)n5)c4)cc3)[nH]c2c1 was tested, and the outcome was “inactive”. In the case of Brc1cc(Br)c2c(c1)C(NCCCNc1nc3ncccc3[nH]1)CCN2 (stereo not given), the outcome was “inactive”. With O=C(COc1ccccc1)Nn1cnc2ccccc21 the outcome was “inactive”. For CC1CC(C)CN(CCCNc2ccc(C(=O)Nc3ccc(C(F)(F)F)cc3)cc2[N+](=O)[O-])C1 (stereo not given), the outcome was “inactive”. With O=C(NCCN1CCCC1)c1ccc(-c2ccc(-c3nc4ccccc4[nH]3)s2)cc1 the outcome was “inactive”. With COc1ccc(Cc2c(N)nc3nc(N)nc(N)c3c2C)cc1 the outcome was “inactive”. In the case of CN(C)CCN(C)Cc1ccc(-c2cccc(NC(=O)c3ccc(Cl)cc3)c2)cc1, the outcome was “inactive”. With CCC1CN2CCc3cc(OC)c(OC)cc3C2CC1CC1NCCc2cc(OC)c(OC)cc21 (stereo not given) the outcome was “inactive”. For COc1cc2c(cc1CCNCCCCNCCc1cc3c(cc1OC)CCCC3)CCCC2, the outcome was “inactive”. In the case of O=C(c1ccc(Cl)c(Cl)c1)N1CCc2c([nH]c3ccccc23)C1CN1CCCC1 (stereo not given), the outcome was “inactive”. CC(C)(C)C/C=C\c1ccc(C(=O)NCC2CC2)cc1 was tested, and the outcome was “inactive”. In the case of c1ccc(CNCc2cccc(-c3ccc(-c4nc5ccccc5[nH]4)s3)c2)cc1, the outcome was “inactive”. O=C(NCCCCN1CCC(c2ccc(C(F)(F)F)cc2C(F)(F)F)CC1)c1ccc(NC(=O)c2ccc(Cl)cc2)cc1 was tested, and the outcome was “inactive”. FC(F)(F)c1ccc2nc(-c3ccc(-c4cccc(CNCc5cnn(-c6ccccc6)n5)c4)s3)[nH]c2c1 was tested, and the outcome was “inactive”. For Cc1cc(N[C@@H](CC(C)C)C(=O)NC2CCCC2)nc(NCCc2ccc(F)cc2)n1, the outcome was “inactive”. With CC1(C)N=C(N)N=C(N)N1c1ccc([N+](=O)[O-])cc1 the outcome was “inactive”. For Cc1[nH]c(C)c(-c2ccc(C(F)(F)F)cc2)c(=O)c1Br, the outcome was “inactive”. For CCOC(=O)c1ccc(OCc2ccc(-c3ccccc3)cc2)cc1, the outcome was “inactive”. Cc1cccc(-n2c(=O)c3c4c(sc3n3c(SCCC(C)C)nnc23)CCCC4)c1 was tested, and the outcome was “inactive”. COc1ccc(NC(=O)[C@H](Cc2ccccc2)Nc2cc(C)nc(NCCc3cccnc3)n2)cc1 was tested, and the outcome was “inactive”. For CC(C)(C)c1ccc2nc(-c3ccc(C(=O)NCCCc4ccccc4)cc3)[nH]c2c1, the outcome was “inactive”. In the case of Cc1cc(NN=Cc2ccc(F)cc2)c2ccc(C(F)(F)F)cc2n1, the outcome was “inactive”. CC(=O)Nc1ncc(C(=O)Nc2ccc(-c3cccc(-c4nc5ccc(F)cc5[nH]4)c3)cc2)s1 was tested, and the outcome was “inactive”. With COc1cc(C(=O)NC2CCN(Cc3ccccc3)CC2)ccc1-c1nc2cc(Cl)c(C)cc2[nH]1 the outcome was “inactive”. In the case of COc1cc(C(=O)Nc2cccc(-c3nc4ccccc4[nH]3)c2)ccc1OC(C)=O, the outcome was “inactive”. For CCCN1CCC2(CC1)NC(C(=O)NCCC(C)C)Cc1c2[nH]c2cc(Cl)ccc12 (stereo not given), the outcome was “inactive”. In the case of Nc1cc(-c2ccc(-c3cccs3)s2)nc2ccccc12, the outcome was “inactive”. In the case of CN1CCC(Oc2ccc(CN3CC[C@H](NC(=O)c4ccc(Cl)c(Cl)c4)C3)c3ccccc23)C1 (stereo not given in full), the outcome was “inactive”. For Cc1c(C(=O)[C@@H]2C[C@H]2CN2CCC(N3CCCC3)CC2)sc2ccccc12, the outcome was “inactive”. In the case of O=S(=O)(NCCN1CCCC1)c1ccc(-c2ccc(CNCc3ccc(F)cc3)cc2)cc1, the outcome was “inactive”. In the case of Cn1cnc(CCNC(=O)c2ccc(-c3ccc(-c4nc5ccc(C(F)(F)F)cc5[nH]4)s3)cc2)c1, the outcome was “inactive”. For COc1ccc2c(NN=CC=Cc3ccccc3)cc(C)nc2c1, the outcome was “inactive”. CCCCC(CCCC)CN1C(=O)C(c2ccccc2)(c2ccccc2)N=C1N was tested, and the outcome was “inactive”. O=C(NC1CCC(N2CCCC(OCc3ccccc3)C2)CC1)c1cc2ccccc2[nH]1 (stereo not given) was tested, and the outcome was “inactive”. For Fc1cc(Cl)ccc1Nc1ccnc2cc(-c3ccc(CN4CCSCC4)o3)ccc12, the outcome was “inactive”.

Each compound was assayed against Calcium-dependent protein kinase 4 (Plasmodium falciparum (isolate 3D7)) (UniProt Q8IBS5) (assay: PfCDPK4 kinase inhibitors, biochemical, TCAMS library (AID 1159588; cut-off not given, nearly all actives have IC50 up to about 0.91 µM)). Details: recombinant PfCDPK4, Kinase-Glo ATP depletion luminescence.
Chain of Calcium-dependent protein kinase 4 (Plasmodium falciparum (isolate 3D7)) (Q8IBS5 whole entry, looked up): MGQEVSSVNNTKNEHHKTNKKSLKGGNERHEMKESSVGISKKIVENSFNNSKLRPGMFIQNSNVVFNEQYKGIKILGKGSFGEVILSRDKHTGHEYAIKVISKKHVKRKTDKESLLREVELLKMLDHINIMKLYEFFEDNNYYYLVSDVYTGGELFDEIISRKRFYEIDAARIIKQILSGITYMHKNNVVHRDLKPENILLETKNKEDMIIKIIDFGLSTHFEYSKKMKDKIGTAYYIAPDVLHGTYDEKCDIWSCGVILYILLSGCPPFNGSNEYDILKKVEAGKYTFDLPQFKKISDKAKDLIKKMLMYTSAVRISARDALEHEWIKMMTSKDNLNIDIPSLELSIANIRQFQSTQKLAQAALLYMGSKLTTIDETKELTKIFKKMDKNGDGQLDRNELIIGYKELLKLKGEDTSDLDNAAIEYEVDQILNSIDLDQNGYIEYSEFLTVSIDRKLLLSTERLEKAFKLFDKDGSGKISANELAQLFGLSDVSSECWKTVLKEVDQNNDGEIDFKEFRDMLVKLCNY
O=C(Nc1cccc(CN2CCN(C(=O)c3cccc(F)c3)CC2)c1)c1ccco1 was tested, and the outcome was “inactive”. For Cc1cc(-c2ccc3c(c2)CCN(CCC2CCC(NC(=O)/C=C/c4cccc(F)c4)CC2)CC3)on1 (stereo not given), the outcome was “inactive”. In the case of CN(C)c1ccc(CN2CCC(NC(=O)c3ccc(-c4ccccc4Cl)s3)CC2)cc1, the outcome was “inactive”. With CC(C)c1ccc(NC(=O)c2ccc(C(=O)NC3CCN(Cc4ccsc4)C3)cc2)cc1 (stereo not given) the outcome was “inactive”. COc1ccc2nccc(N3CCC(NCCNCc4ccc5c(n4)NC(=O)CO5)C3)c2n1 (stereo not given) was tested, and the outcome was “inactive”. FC(F)(F)c1ccc2nc(-c3ccc(-c4cccc(CNCc5cnn(-c6ccccc6)n5)c4)cc3)[nH]c2c1 was tested, and the outcome was “inactive”. In the case of Brc1cc(Br)c2c(c1)C(NCCCNc1nc3ncccc3[nH]1)CCN2 (stereo not given), the outcome was “inactive”. With O=C(COc1ccccc1)Nn1cnc2ccccc21 the outcome was “inactive”. For CC1CC(C)CN(CCCNc2ccc(C(=O)Nc3ccc(C(F)(F)F)cc3)cc2[N+](=O)[O-])C1 (stereo not given), the outcome was “inactive”. O=C(NCCN1CCCC1)c1ccc(-c2ccc(-c3nc4ccccc4[nH]3)s2)cc1 was tested, and the outcome was “inactive”. In the case of COc1ccc(Cc2c(N)nc3nc(N)nc(N)c3c2C)cc1, the outcome was “inactive”. CN(C)CCN(C)Cc1ccc(-c2cccc(NC(=O)c3ccc(Cl)cc3)c2)cc1 was tested, and the outcome was “inactive”. In the case of CCC1CN2CCc3cc(OC)c(OC)cc3C2CC1CC1NCCc2cc(OC)c(OC)cc21 (stereo not given), the outcome was “inactive”. For COc1cc2c(cc1CCNCCCCNCCc1cc3c(cc1OC)CCCC3)CCCC2, the outcome was “inactive”. O=C(c1ccc(Cl)c(Cl)c1)N1CCc2c([nH]c3ccccc23)C1CN1CCCC1 (stereo not given) was tested, and the outcome was “inactive”. With CC(C)(C)C/C=C\c1ccc(C(=O)NCC2CC2)cc1 the outcome was “inactive”. With c1ccc(CNCc2cccc(-c3ccc(-c4nc5ccccc5[nH]4)s3)c2)cc1 the outcome was “inactive”. O=C(NCCCCN1CCC(c2ccc(C(F)(F)F)cc2C(F)(F)F)CC1)c1ccc(NC(=O)c2ccc(Cl)cc2)cc1 was tested, and the outcome was “inactive”. In the case of FC(F)(F)c1ccc2nc(-c3ccc(-c4cccc(CNCc5cnn(-c6ccccc6)n5)c4)s3)[nH]c2c1, the outcome was “inactive”. With Cc1cc(N[C@@H](CC(C)C)C(=O)NC2CCCC2)nc(NCCc2ccc(F)cc2)n1 the outcome was “inactive”. With CC1(C)N=C(N)N=C(N)N1c1ccc([N+](=O)[O-])cc1 the outcome was “inactive”. Cc1[nH]c(C)c(-c2ccc(C(F)(F)F)cc2)c(=O)c1Br was tested, and the outcome was “inactive”. CCOC(=O)c1ccc(OCc2ccc(-c3ccccc3)cc2)cc1 was tested, and the outcome was “inactive”. For Cc1cccc(-n2c(=O)c3c4c(sc3n3c(SCCC(C)C)nnc23)CCCC4)c1, the outcome was “inactive”. In the case of COc1ccc(NC(=O)[C@H](Cc2ccccc2)Nc2cc(C)nc(NCCc3cccnc3)n2)cc1, the outcome was “inactive”. For CC(C)(C)c1ccc2nc(-c3ccc(C(=O)NCCCc4ccccc4)cc3)[nH]c2c1, the outcome was “inactive”. In the case of Cc1cc(NN=Cc2ccc(F)cc2)c2ccc(C(F)(F)F)cc2n1, the outcome was “inactive”. In the case of CC(=O)Nc1ncc(C(=O)Nc2ccc(-c3cccc(-c4nc5ccc(F)cc5[nH]4)c3)cc2)s1, the outcome was “inactive”. In the case of COc1cc(C(=O)NC2CCN(Cc3ccccc3)CC2)ccc1-c1nc2cc(Cl)c(C)cc2[nH]1, the outcome was “inactive”. With COc1cc(C(=O)Nc2cccc(-c3nc4ccccc4[nH]3)c2)ccc1OC(C)=O the outcome was “inactive”. With CCCN1CCC2(CC1)NC(C(=O)NCCC(C)C)Cc1c2[nH]c2cc(Cl)ccc12 (stereo not given) the outcome was “inactive”. Nc1cc(-c2ccc(-c3cccs3)s2)nc2ccccc12 was tested, and the outcome was “inactive”. For CN1CCC(Oc2ccc(CN3CC[C@H](NC(=O)c4ccc(Cl)c(Cl)c4)C3)c3ccccc23)C1 (stereo not given in full), the outcome was “inactive”. With Cc1c(C(=O)[C@@H]2C[C@H]2CN2CCC(N3CCCC3)CC2)sc2ccccc12 the outcome was “inactive”. With O=S(=O)(NCCN1CCCC1)c1ccc(-c2ccc(CNCc3ccc(F)cc3)cc2)cc1 the outcome was “inactive”. In the case of Cn1cnc(CCNC(=O)c2ccc(-c3ccc(-c4nc5ccc(C(F)(F)F)cc5[nH]4)s3)cc2)c1, the outcome was “inactive”. COc1ccc2c(NN=CC=Cc3ccccc3)cc(C)nc2c1 was tested, and the outcome was “inactive”. In the case of CCCCC(CCCC)CN1C(=O)C(c2ccccc2)(c2ccccc2)N=C1N, the outcome was “inactive”. For O=C(NC1CCC(N2CCCC(OCc3ccccc3)C2)CC1)c1cc2ccccc2[nH]1 (stereo not given), the outcome was “inactive”. Fc1cc(Cl)ccc1Nc1ccnc2cc(-c3ccc(CN4CCSCC4)o3)ccc12 was tested, and the outcome was “inactive”.
